# Hit rate of the full screen: of about 2,100 compounds, about 650 (31%) were called active. Another 16% or so got no clear call; they are omitted. The list shows a part of the results. Values without a mark were called inactive. The call rests on the fitted dose curve; in most records, active means well fitted inhibition curve with a large enough effect; inconclusive means small, poorly fitted or top-dose-only effect; inactive means flat fitted curve, though single readings scatter.
# Assay: qHTS for inhibitors of Vif-A3G interactions: Cherry picks; further: nearly all actives have a fitted effect of over 80% in size; on activity, negative = fluorescence increase: % of control where 0% means no effect
# Details: HeLa A3G-eYFP + Vif (tagged APOBEC3G with the HIV-1 protein that degrades it), 24 h; Potency: eYFP fluorescence increase; series mostly up to 36.9 µM; activity, negative = fluorescence increase: at the top concentration
# Procedure, shortened: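 Cherry-picked compounds tested at several concentrations on A3G-eYFP/Vif HeLa cells for 24 hours; loss of Vif-driven degradation read as eYFP fluorescence by cytometric plate imaging, 488 nm excitation, 500-530 nm emission.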
# Potency means the concentration at half of the fitted maximal effect.
Structure (SMILES),"activity, negative = fluorescence increase",Potency
CCCCN1C(=O)/C(=C/C=C2/CC(C)(C)CN2C)SC1=S,-28.2%,
CCCOc1ccc(N)cc1N,-3.69% [at 46.1 µM],
CC(C)N1CCc2c(sc(NC(=O)c3cc4cc([N+](=O)[O-])ccc4s3)c2C(N)=O)C1,-27.5% [at 46.1 µM],
Cc1cc(C(=O)N/N=C/c2ccc3c(c2)OCO3)c2ccccc2n1,-8.89%,
O=[N+]([O-])c1cc(-c2nc(-c3ccccc3)no2)ccc1NCc1ccco1,,10.3 µM (active)
CC(=O)n1cc(/C=N/NC(=O)c2sc(C)nc2C)c2ccccc21,-0.408%,
CCC(=O)NC(c1ccc(OC)cc1)c1c(O)ccc2ccccc12 (configuration not stated),-5.23%,
COc1ccc(OC)c(NC(=O)Cn2cnc3onc(-c4ccc(Cl)cc4)c3c2=O)c1,2.25% [at 46.1 µM],
Cc1cccc(CS(=O)(=O)c2ncc(Cl)c(C(=O)Nc3c(C)cccc3C)n2)c1,1.87%,
O=C(COc1ccccc1)NC(=S)Nc1cccc2c(O)cccc12,-6.15%,
COc1c(-c2ccc(O)c(O)c2)oc2cc(O)cc(O)c2c1=O,-10.1%,
CC(=O)c1cccc(NC(=O)C2CCCN(S(=O)(=O)c3cccc4nonc34)C2)c1 (configuration not stated),-16.3% [at 46.1 µM],
CCSc1nc2ccccc2n1C(=O)/C=C/c1ccc(OC)c(OC)c1,-5.86%,
COc1ccc(-c2nc3c4ccccc4ccn3c2Cc2ccsc2)cc1OC,3.28%,
O=C1/C(=C/c2ccc(N3CCCC3)cc2)NC(=S)N1C1CC1,,3.66 µM (active)
Nc1c(N(CCC2=CCCCC2)C(=O)c2ccc([N+](=O)[O-])o2)c(=O)[nH]c(=O)n1Cc1ccccc1,,18.4 µM (active)
CN(C)C(=O)c1cccc(-c2cnc3c(NC=O)cc(-c4ccccc4F)cn23)c1,-11.7%,
C=CCn1c(SCc2c(C)noc2C)nc2cc(C(=O)O)ccc2c1=O,-21.4%,
COc1ccc2nc(NC(=O)c3nc(S(=O)(=O)Cc4cccc(C)c4)ncc3Cl)sc2c1,-0.58% [at 46.1 µM],
COc1ccccc1N1N=C(c2ccc([N+](=O)[O-])cc2)CC1c1ccccc1 (configuration not stated),,1.4 µM (active)
COc1ccc(OC)c(S(=O)(=O)N/N=C\c2cn(CC(N)=O)c3ccccc23)c1,-0.126%,
Cc1ccnc(NC(=S)NC(=O)/C=C/c2ccco2)c1,-1.03%,
Cc1c(CCCl)c(Cl)n2c(nc3ccccc32)c1C#N,-5.86%,
CC(=O)Nc1cccc(-c2ccnc3c2CC(C)(C(=O)NCc2cccs2)O3)c1 (configuration not stated),-10.2%,
COc1ccc(-n2nnnc2-c2ccccc2)cc1,-2.72%,

Structure (SMILES),"activity, negative = fluorescence increase",Potency
COc1ccc2nc3ccccc3nc2c1NC(=O)c1ccc(Br)cc1,,14.6 µM (active)
CCc1ccc(C2=NN(S(C)(=O)=O)C(c3cccs3)C2)cc1 (configuration not stated),,25 µM (active)
S=C(NC1CCCCC1)N(CCc1ccccc1)CCc1ccccc1,-9.72% [at 46.1 µM],
Cc1c(N2C(=O)/C(=C/c3ccc(N(C)C)cc3)N(C)C2=S)c(=O)n(-c2ccccc2)n1C,,18.4 µM (active)
CNC(=O)C(Sc1nc(C)nc2c1oc1ccccc12)C(C)=O (configuration not stated),-5.85%,
COc1cc(/C=N/Nc2cc(C)nc(NS(=O)(=O)c3ccccc3)n2)ccc1O,7.07% [at 46.1 µM],
C=CCSc1nc2sc3c(c2c(=O)n1CC)CCC3,1.48% [at 46.1 µM],
Cc1sc2ncnc(N=Nc3c(O)[nH]c4ccccc34)c2c1C,,16.4 µM (active)
O=C(Nc1nc2ccccc2s1)c1ccc([N+](=O)[O-])o1,-9.27%,
COc1ccc(/C=c2\s/c(=C/C(=O)c3ccc(C)cc3)[nH]c2=O)c(OC)c1,,20.6 µM (active)
COc1ccc(N/C=C/C(=O)c2cc(OC)c(OC)c(OC)c2)cc1,-17%,
CC(/C=N/NC(=O)c1cc(-c2ccccc2)nc2ccccc12)=C\c1ccco1,-8.64%,
CCCC(=O)NC(c1ccc(OC)cc1)c1ccc2cccnc2c1O (configuration not stated),2.17% [at 46.1 µM],
CC(=O)Nc1ccc(S(=O)(=O)Nc2nc3ccccc3nc2Nc2ccc(N)cc2)cc1,-7.33% [at 46.1 µM],
COc1cccc(/C=N/n2c(C3CCCCC3)n[nH]c2=S)c1O,8.61% [at 46.1 µM],
O=[N+]([O-])c1ccc(/C=N/Nc2ccc3ccccc3c2)o1,,4.44 µM (active)
COc1ccc(S(=O)(=O)Nc2cc(Sc3ncn[nH]3)c(O)c3ccccc23)cc1,-20.8%,
C=CCOc1c(Cl)cc(C(=S)N2CCCC2)cc1OCC,-12.3%,
O=C(/C=C/c1ccco1)NC(=S)Nc1ccc(N2CCCC2)cc1,-9.35%,
CNC(=S)N/N=C(\C)c1ccc(Cl)s1,-0.736% [at 46.1 µM],
O=C(C[n+]1cccc2cccc(O)c21)c1ccc2ccccc2c1,-11% [at 46.1 µM],
CC[N+](C)(C)c1ccc(/C=C/c2ccncc2)cc1,,20.6 µM (active)
O=C1OCC2=C1C(c1ccc3c(c1)OCO3)c1cc3c(cc1O2)OCO3 (configuration not stated),-11.2%,
Cc1ccc(N/C(N)=N/c2nc(CSc3nnc(C)s3)cc(=O)[nH]2)c(C)c1,-3.92%,
COc1ccc2oc(-c3ccccc3[N+](=O)[O-])cc(=O)c2c1,-8.58%,

Structure (SMILES),"activity, negative = fluorescence increase",Potency
CCCN(CCC)c1ccc(/C=C/c2ccnc3ccccc23)cc1,,20.6 µM (active)
COCCCNc1nc2ccccc2nc1NS(=O)(=O)c1ccccc1,10.7% [at 46.1 µM],
Cc1cc(C(=O)N/N=C/c2ccc(C)o2)c2ccccc2n1,-9.53%,
CCOC(=O)CSc1nc2c(c(=O)[nH]1)C(C)(CC)Cc1ccccc1-2 (configuration not stated),6.71% [at 46.1 µM],
COc1ccc(N2CC(C(=O)N/N=C/c3ccc(C)cc3)CC2=O)cc1 (configuration not stated),-12.6%,
CC(C)COc1ccc(C(=O)N/C(=C/c2cccc([N+](=O)[O-])c2)C(=O)O)cc1,-7.22%,
CC(=O)c1cc2c(cc1NS(=O)(=O)c1ccc(C)cc1)OCCO2,-0.455%,
c1ccc(-c2cccc(-c3ccccn3)n2)nc1,-1.7%,
NC(=S)N/N=C/c1cccc(O)c1O,-2.38% [at 46.1 µM],
COc1cc2c(cc1OC)CN(C(=O)/C=C/c1cccs1)CC2,-5.73%,
Cc1cccc2cc3c(N)c(C(=O)Nc4ccc(N5CCOCC5)cc4)sc3nc12,,14 µM (active)
CCc1cccc2cc3c(N)c(C(=O)Nc4ccc(S(=O)(=O)N5CCCC5)cc4)sc3nc12,,4.98 µM (active)
COc1ccc(NC(=O)c2sc3nc(C(F)(F)F)cc(C)c3c2N)cc1OC,,23.1 µM (active)
O=C(O)c1ccccc1/C=N/Nc1ccc(S(=O)(=O)N2CCOCC2)cc1[N+](=O)[O-],-3.49%,
C[n+]1ccc(/C=C/c2c[nH]c3ccccc23)cc1,,11.6 µM (active)
N#C/C(=C\c1ccc(-c2ccc(F)cc2F)o1)c1nc2ccccc2[nH]1,,20.6 µM (active)
CCCCN(CCCC)S(=O)(=O)c1ccc(C(=O)Nc2sc3c(c2C(N)=O)CCN(CC)C3)cc1,,29.1 µM (active)
Cc1ccc(Cl)cc1NC(=O)Nc1cn(CC(C)C)c(=O)c2ccccc12,0.562% [at 46.1 µM],
COCCN1C(=O)/C(=C/c2ccc(N3CCCC3)cc2)SC1=S,,4.61 µM (active)
O=S(=O)(Nc1nc2ccccc2nc1N1CCc2ccccc2C1)c1ccc(Br)cc1,-16.9% [at 46.1 µM],
COc1cccc(N2CC(O)=C(c3nc4ccccc4s3)C2=N)c1,-13.4%,
Cc1cc(NC(=O)CSc2nc3c(C)cccc3cc2C#N)no1,,20.6 µM (active)
C=CCNC(=S)N/N=C/c1ccc(C)cc1C,7.22% [at 46.1 µM],
Cc1ccc(NC(=O)/C=C/c2ccc([N+](=O)[O-])s2)c(C)c1,,5.8 µM (active)
CC(C)CC[n+]1ccccc1/C=C/c1ccc(N(C)C)cc1,,20.6 µM (active)

Structure (SMILES),"activity, negative = fluorescence increase",Potency
Cc1ccc(SC2=C(Sc3ccc(C)cc3)C(=O)c3ccccc3C2=O)cc1,,16.4 µM (active)
CC(=O)c1cccc(-c2ccnc3c2CC(C(=O)NCc2ccco2)O3)c1 (configuration not stated),-11.6%,
O=C(NN=Cc1c(O)ccc2ccccc12)c1ccc2c(c1)OCO2,-26.3% [at 46.1 µM],
C=C(C(=O)c1ccccc1)C(NC(C)(C)C)c1ccccc1 (configuration not stated),4.2%,
CCOc1ccc(Cn2c3ccc(OC)cc3c3nc4ccccc4nc32)cc1,,16.4 µM (active)
CCOc1ccccc1Nc1nnc(-c2cc3cc(Cl)ccc3oc2=O)s1,-23.4% [at 46.1 µM],
Cn1cc(/C=C/c2ccnc3ccccc23)c2ccccc21,,23.1 µM (active)
CC(=O)Nc1ccc2c(c1)Cc1ccc(Cl)cc1-2,-2.7% [at 46.1 µM],
CC(C)n1cc(/C=C2\NC(=O)N(c3cccc(Cl)c3)C2=O)c2ccccc21,-21.4%,
C=CCn1cc(/C=C/c2cc[n+](C)cc2)c2ccccc21,,7.04 µM (active)
Cc1ccc2nc(-c3ccccn3)c(NC3CCCC3)n2c1,9.97% [at 46.1 µM],
CCOC(=O)c1c(-c2ccc(OC)cc2)csc1/N=C/C1=C(O)CCCC1=O,-5.4% [at 46.1 µM],
CO/N=C\CC(=O)Nc1ccc(Oc2ccccc2)cc1,-4.61%,
COc1cc(C(=O)N2CC(=O)Nc3ccccc32)cc(OC)c1OC,-5.08%,
CC(=O)Nc1cccc(-c2ccnc3c2CC(C(=O)Nc2ccc(Cl)cc2)O3)c1 (configuration not stated),-16.3%,
S=C(Nc1cccc2ccccc12)NN1CCCCCC1,10.3% [at 46.1 µM],
CC(C)(C)OC(=O)NC(Cc1ccccc1)C(=O)N1CCC(C(=O)NCC(=O)Nc2ccc(F)cc2)CC1 (configuration not stated),,18.4 µM (active)
C/C(=N/Nc1ccc([N+](=O)[O-])cc1)c1c[nH]c2ccccc12,,8.2 µM (active)
Cc1cccc2cc(C#N)c(SCC(=O)N3CC(=O)Nc4ccccc43)nc12,,17.7 µM (active)
Nc1nc(SCc2ccc(Cl)cc2Cl)nc2nc3c(cc12)CCCC3,,23.1 µM (active)
O=[N+]([O-])c1ccc(C2=NN(c3ccccc3)C(c3ccco3)C2)cc1 (configuration not stated),,1.25 µM (active)
Cc1cc(SCC(=O)c2cccs2)nc2ccccc12,-1.59% [at 46.1 µM],

# Source: PubChem BioAssay AID651812 (National Center for Advancing Translational Sciences (NCATS), 2012)
